BoNT F protease = inhibitors of Botulinum neurotoxin F light chain protease; Multiplex microsphere protease cleavage assay, flow cytometry; inhibition, % at 10 µM; hit rate 0.22% among 360,000; AID 588497; in the data active means inhibition above about 35%, passing the limit was not always enough; inconclusive means no clear call, values can overlap the other calls
MazEF act = increases E. coli MazEF RNase cleavage of RNA | hit rate 0.32% among 350,000 | AID 504720 | FAM/BHQ RNA-DNA oligo cleavage fluorescence, 5 h | P0AE70 | activation, % at 20 µM; in the data active means activation above about 50%
Bead autofluor = counter-screen for toxin protease inhibitors: compound fluorescence; compound autofluorescence counterscreen, microsphere flow cytometry; stronger effect = higher value; fluorescence intensity (concentration not given with the values); hit rate 3.1% among 360,000; in the data active means fluorescence intensity above about 16000; inconclusive means no clear call, values can overlap the other calls
BoNT-A LC inh2 = blocks Botulinum neurotoxin A light chain protease | multiplex microsphere protease substrate cleavage, flow cytometry | inhibition, % at 10 µM | hit rate 0.17% among 360,000 | AID 588499
Anthrax LF prot = anthrax lethal factor protease inhibition. P15917. inhibition, % at 10 µM. hit rate 0.12% among 360,000. multiplex microsphere protease cleavage assay, LF
Target sequence (P15917 whole entry, looked up): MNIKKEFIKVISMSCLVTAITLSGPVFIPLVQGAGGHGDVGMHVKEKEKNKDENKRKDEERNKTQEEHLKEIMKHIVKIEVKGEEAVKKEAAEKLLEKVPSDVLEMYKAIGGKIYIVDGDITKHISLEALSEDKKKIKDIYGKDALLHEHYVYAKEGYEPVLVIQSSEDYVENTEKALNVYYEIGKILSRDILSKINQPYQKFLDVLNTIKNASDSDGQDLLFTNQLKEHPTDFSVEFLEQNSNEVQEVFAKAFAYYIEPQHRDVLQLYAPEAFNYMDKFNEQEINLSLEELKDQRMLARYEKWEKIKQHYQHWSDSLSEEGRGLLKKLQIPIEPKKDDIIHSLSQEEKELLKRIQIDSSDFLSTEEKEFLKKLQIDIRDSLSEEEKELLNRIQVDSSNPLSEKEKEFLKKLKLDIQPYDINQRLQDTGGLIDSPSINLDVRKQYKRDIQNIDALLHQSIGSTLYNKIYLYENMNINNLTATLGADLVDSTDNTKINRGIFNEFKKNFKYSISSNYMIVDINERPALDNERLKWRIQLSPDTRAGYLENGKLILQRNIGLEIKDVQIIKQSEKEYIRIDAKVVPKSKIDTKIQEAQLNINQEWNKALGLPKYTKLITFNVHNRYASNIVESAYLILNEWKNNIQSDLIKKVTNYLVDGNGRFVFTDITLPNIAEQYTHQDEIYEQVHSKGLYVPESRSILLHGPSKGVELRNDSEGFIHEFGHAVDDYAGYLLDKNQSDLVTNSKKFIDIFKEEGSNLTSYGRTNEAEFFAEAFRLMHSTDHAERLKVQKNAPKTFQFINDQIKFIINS
BoNTA LC inh 1 = blocks botulinum neurotoxin A light chain protease; AID 602139; hit rate 3% among 720; shares compounds with BoNT F protease; multiplex microsphere protease assay, flow cytometry; inhibition, % at 10 µM; in the data active means inhibition above about 32%
BoNT-F LC CP1 = blocks botulinum neurotoxin F light chain protease; shares compounds with BoNT F protease; multiplex microsphere protease cleavage assay, flow cytometry; inhibition, % at 10 µM; 720 tested, under 10 active; AID 602140; call rule not given here
LF protease CP1 = blocks anthrax lethal factor protease; shares compounds with BoNT F protease; inhibition, % at 10 µM; multiplex microsphere protease cleavage assay, LF; 720 tested, under 10 active; call rule not given here
Numbers stand for hits. Sampled rows, rich in hits. Any-hit rate of the full collection: about 3.6%. Unless noted, no stated cut-off is given here; in the data, active means inhibition above about 30%; inconclusive means no clear call, values can overlap the other calls; inactive means below that.

What do the screens show for `O[C@H]1C[C@H](c2ccccc2)N(CC2CCCCC2)C[C@@H]1n1cc(C2CC2)nn1`?
BoNT F protease: inactive; MazEF act: inactive; Bead autofluor: inactive; BoNT-A LC inh2: inactive; Anthrax LF prot: inactive

What do the screens show for `C[C@@H]1CCCCO[C@@H](CN(C)S(=O)(=O)c2ccc(Cl)cc2)[C@@H](C)CN([C@H](C)CO)C(=O)c2cc(N(C)C)ccc2O1`?
BoNT F protease: inactive; MazEF act: inactive; Bead autofluor: inactive; BoNT-A LC inh2: inactive; Anthrax LF prot: inactive

How did Nc1c(C(=O)NC2CCCC2)c2nc3ccccc3nc2n1CC1CCCO1 (centres undefined) do in these assays?
BoNT F protease: inactive; MazEF act: inactive; Bead autofluor: inactive; BoNT-A LC inh2: 31; Anthrax LF prot: inactive; BoNTA LC inh 1: inactive; BoNT-F LC CP1: inactive; LF protease CP1: inactive

What do the screens show for `CCOC(=O)C1CCN(C(=O)Nc2ccc(OCc3ccccc3)cc2)CC1`?
BoNT F protease: inconclusive; MazEF act: inactive; Bead autofluor: inactive; BoNT-A LC inh2: inactive; Anthrax LF prot: 31; BoNTA LC inh 1: inactive; BoNT-F LC CP1: inactive; LF protease CP1: inactive

What do the screens show for `Cc1cc(C)n(-c2nc3ccccc3c(=O)n2OCC(C)C)n1`?
BoNT F protease: inactive; MazEF act: inactive; Bead autofluor: inactive; BoNT-A LC inh2: inactive; Anthrax LF prot: inactive

How did COc1ccc(C2=NN(C(=O)CN3CCCC3)C(c3ccc(OC)cc3)C2)cc1 (centres undefined) do in these assays?
BoNT F protease: 57; MazEF act: inactive; Bead autofluor: inactive; BoNT-A LC inh2: inactive; Anthrax LF prot: 34; BoNTA LC inh 1: inactive; BoNT-F LC CP1: inactive; LF protease CP1: inactive

Results for Cc1sc2cc3c(c(C(=O)c4ccccc4)[n+]2c1C)-c1cccc2cccc-3c12 ?
MazEF act: inactive

Results for CCN(CC(=O)NCc1ccc(F)cc1)C(=O)C1CCN(S(=O)(=O)c2ccc(C(C)C)cc2)CC1 ?
BoNT F protease: inactive; MazEF act: inactive; Bead autofluor: inconclusive; BoNT-A LC inh2: inactive; Anthrax LF prot: inactive

Results for O=C(Nc1nc2ccsc2c(=O)s1)c1ccc(Cl)cc1 ?
BoNT F protease: inconclusive; MazEF act: inactive; Bead autofluor: inactive; BoNT-A LC inh2: inactive; Anthrax LF prot: inactive

Results for c1ccc(CSc2ncn(-c3ccccc3)n2)cc1 ?
BoNT F protease: inactive; MazEF act: inactive; Bead autofluor: inactive; BoNT-A LC inh2: inactive; Anthrax LF prot: inactive

How did CCCOc1ccc(NCC(=O)Nc2ccc(C)cc2C)cc1 do in these assays?
BoNT F protease: inactive; MazEF act: inactive; Bead autofluor: inconclusive; BoNT-A LC inh2: inactive; Anthrax LF prot: inconclusive

What do the screens show for `CCc1ccc(OCc2nnc(SCC(=O)Nc3cccc(C(=O)N4CCOCC4)c3)o2)cc1`?
BoNT F protease: 46; MazEF act: inactive; Bead autofluor: inactive; BoNT-A LC inh2: inactive; Anthrax LF prot: inactive; BoNTA LC inh 1: inactive; BoNT-F LC CP1: inactive; LF protease CP1: inactive

Results for Nc1nc(SCC(=O)Nc2cc(-c3ccccc3)nn2-c2ccccc2)n[nH]1 ?
BoNT F protease: 40.1; MazEF act: inactive; Bead autofluor: inactive; BoNT-A LC inh2: inconclusive; Anthrax LF prot: inactive; BoNTA LC inh 1: inactive; BoNT-F LC CP1: inactive; LF protease CP1: inactive

Results for Cc1cc2cc(CNC(=O)CCC(=O)O)ccc2[nH]1 ?
BoNT F protease: inactive; MazEF act: inactive; Bead autofluor: inactive; BoNT-A LC inh2: inactive; Anthrax LF prot: inactive; BoNTA LC inh 1: inactive; BoNT-F LC CP1: inactive; LF protease CP1: inactive

How did Cc1csc(CNC(=O)C2CCC(=O)N(CCc3cccc(F)c3)C2)n1 (centres undefined) do in these assays?
BoNT F protease: inactive; MazEF act: inactive; Bead autofluor: inactive; BoNT-A LC inh2: inactive; Anthrax LF prot: inactive

What do the screens show for `O=C(Nc1cccc(C(F)(F)F)c1)c1sc(Cl)nc1C(F)(F)F`?
BoNT F protease: 40.1; MazEF act: inactive; Bead autofluor: inactive; BoNT-A LC inh2: inactive; Anthrax LF prot: 33.3; BoNTA LC inh 1: inactive; BoNT-F LC CP1: inactive; LF protease CP1: inactive

What do the screens show for `COc1ccc(CN(C(=O)c2ccco2)c2ccccc2)cc1`?
BoNT F protease: inactive; MazEF act: inactive; Bead autofluor: inactive; BoNT-A LC inh2: inactive; Anthrax LF prot: inactive
